Assay results published in PubChem BioAssay (Tox21).
Records with an inconclusive call do not appear. Entries that show only a call come without a potency. Activity calls are given as the source filed them. Unless noted, the call rests on the fitted dose curve; in most records, active means well fitted curve in the direction sought with a large enough effect in the repeat runs; inconclusive means weak or mixed curves; inactive means no such curve, though single readings can be large; an effect the other way counts as inactive or inconclusive.

What was measured:
[1] = qHTS assay for small molecules that induce genotoxicity in human embryonic kidney cells expressing luciferase-tagged ATAD5 (AID 651632); further: nearly all actives have a fitted effect of over 15% in size
Procedure, shortened: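 Luminescent reporter readout, HEK293T ATAD5-luc line: 16 hr drug exposure (37C, 5% CO2) followed by Amplite, 30 min RT.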

[2] = qHTS assay for small molecule agonists of the p53 signaling pathway - cell viability (AID 651633; calls by dose curve;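 further: p53RE-bla HCT reporter cells with a stable beta-lactamase p53 reporter; series mostly up to about 83 µM; nearly all actives have a fitted effect of over 30% in size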)
Procedure, shortened: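 p53RE-bla cells, seeded at 4,000 per well and rested 5 h at 37 C/5% CO2, received compounds in DMSO for 16 h at 37 C. CellTiter-Glo was then added, and luminescence was read after 30 min at room temperature to gauge cytotoxicity.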

[3] = qHTS assay for small molecules that induce genotoxicity in human embryonic kidney cells expressing luciferase-tagged ATAD5 - cell viability (AID 651634; calls by dose curve; further: nearly all actives have a fitted effect of over 25% in size)
Procedure, shortened: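 Viability read: CellTiter-Fluor fluorescence, 30 min at 37C. Cells: HEK293T, luciferase-tagged ATAD5. Exposure: 15.5 hr, 37C, 5% CO2, compound or DMSO vehicle.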

[4] = qHTS assay for small molecule disruptors of the mitochondrial membrane potential - cell viability (AID 720634; calls by dose curve;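 further: human HepG2 liver cancer cells; series mostly up to about 83 µM; nearly all actives have a fitted effect of over 20% in size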)
Procedure, shortened: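 HepG2, 1 hr compound, 37 C. ATP luminescence via CellTiter-Glo, 30 min RT, same well as m-MPI.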

[5] = qHTS assay to test for compound auto fluorescence at 590 nm (red) in HepG2 cells (AID 720674)
Procedure, shortened: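 Rose Bengal sodium served as the red fluorophore standard. HepG2 monolayers (overnight attachment, MEM with 10% FBS) were exposed to test compounds for 1 hr at 37 C and read at Ex 540/Em 590 nm.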

[6] = qHTS assay to test for compound auto fluorescence at 535 nm (green) in HepG2 cells (AID 720675)
[7] = qHTS assay to test for compound auto fluorescence at 460 nm (blue) in HEK293 cells (AID 720678)
Procedure, shortened: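 Blue-channel (Ex/Em 405/460 nm) intensity measured in HEK293 cultures after overnight compound exposure at 37C; signal expressed relative to triamterene. Cells plated 2,000 per well in 10% dialyzed FBS medium and allowed 4-5 hr to attach.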

[8] = qHTS assay to test for compound auto fluorescence at 590 nm (red) in HEK293 cells (AID 720679)
Procedure, shortened: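 Red-channel autofluorescence (Ex/Em 540/590 nm; Rose Bengal sodium reference) was measured after overnight 37C, 5% CO2 exposure of attached HEK293 cells, 2,000 per well in medium with 10% dialyzed FBS.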

[9] = qHTS assay to test for compound auto fluorescence at 535 nm (green) in HEK293 cells (AID 720680)
[10] = qHTS assay to test for compound auto fluorescence at 460 nm (blue) in HEK293 cell free culture (AID 720681)
Procedure, shortened: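 Test compounds were pinned into cell-free culture medium (DMEM with 10% FBS) and fluorescence was read directly at Ex/Em 405/460 nm. Signals were expressed as fluorescence equivalents of triamterene, with DMSO vehicle as control.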

[11] = qHTS assay to test for compound auto fluorescence at 535 nm (green) in HEK293 cell free culture (AID 720682)
Procedure, shortened: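 Green-label autofluorescence (485 nm excitation, 535 nm emission) measured on compound added to cell-free culture medium (DMEM, 10% FBS). Output is expressed relative to fluorescein.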

[12] = qHTS assay to test for compound auto fluorescence at 590 nm (red) in HEK293 cell free culture (AID 720683)
Procedure, shortened: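 Tox21 10K library compounds were pinned into cell-free DMEM with 10% FBS and fluorescence was read at excitation 540 nm. Activity is expressed as Rose Bengal sodium equivalency.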

[13] = qHTS assay to test for compound auto fluorescence at 590 nm (red) in HepG2 cell free culture (AID 720684)
Procedure, shortened: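 Measured in medium alone (MEM containing 10% FBS) following pintool addition of compound; emission at 590 nm with 540 nm excitation, referenced to Rose Bengal sodium.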

[14] = qHTS assay to test for compound auto fluorescence at 460 nm (blue) in HepG2 cell free culture (AID 720685)
Procedure, shortened: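 Compound (23 nL) or DMSO pinned into cell-free MEM with 10% FBS; blue fluorescence read at 405/460 nm excitation/emission, expressed as auto-fluorescence equivalency to triamterene.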

[15] = qHTS assay to test for compound auto fluorescence at 535 nm (green) in HepG2 cell free culture (AID 720686)
[16] = qHTS assay to test for compound auto fluorescence at 460 nm (blue) in HepG2 cells (AID 720687)
Procedure, shortened: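 Cells (2,000/well in MEM with 10% FBS) attached overnight at 37 C, then were exposed to compound or DMSO for 1 hr at 37 C, 5% CO2. Fluorescence read at Ex/Em 405/460 nm, expressed as triamterene-equivalent signal.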

[17] = target: Glucocorticoid receptor (Homo sapiens) (UniProt P04150); experiment: qHTS assay to identify small molecule agonists of the glucocorticoid receptor (GR) signaling pathway (AID 720691; active means well fitted activation curve with a large enough effect in the signal ratio in the repeat runs, not every such curve was filed as active; the % refers to the signal ratio)
Glucocorticoid receptor (Homo sapiens), sequence (P04150 whole entry, looked up): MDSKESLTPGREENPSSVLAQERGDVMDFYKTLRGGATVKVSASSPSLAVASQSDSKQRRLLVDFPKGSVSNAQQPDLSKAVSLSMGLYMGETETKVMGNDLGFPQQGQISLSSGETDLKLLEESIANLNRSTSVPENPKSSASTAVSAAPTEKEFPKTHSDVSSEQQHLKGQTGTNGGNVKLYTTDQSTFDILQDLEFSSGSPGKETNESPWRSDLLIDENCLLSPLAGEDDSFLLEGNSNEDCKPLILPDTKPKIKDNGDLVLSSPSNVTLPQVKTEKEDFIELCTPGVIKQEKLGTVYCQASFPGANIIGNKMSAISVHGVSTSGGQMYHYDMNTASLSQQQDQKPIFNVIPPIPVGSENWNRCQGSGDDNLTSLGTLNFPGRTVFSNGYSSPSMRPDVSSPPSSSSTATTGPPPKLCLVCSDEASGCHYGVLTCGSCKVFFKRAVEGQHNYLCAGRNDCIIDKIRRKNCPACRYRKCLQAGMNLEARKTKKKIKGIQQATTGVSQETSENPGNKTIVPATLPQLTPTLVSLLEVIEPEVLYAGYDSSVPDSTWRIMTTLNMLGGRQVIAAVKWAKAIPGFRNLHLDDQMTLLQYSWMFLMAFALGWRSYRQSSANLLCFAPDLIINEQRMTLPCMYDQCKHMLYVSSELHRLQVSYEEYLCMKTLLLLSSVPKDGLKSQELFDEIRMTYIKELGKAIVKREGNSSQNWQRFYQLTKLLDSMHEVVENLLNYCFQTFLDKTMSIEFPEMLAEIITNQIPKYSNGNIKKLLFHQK
Procedure, shortened: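 qHTS in GR-bla HeLa cells: 4 h settling at 37 C/5% CO2, 18 h compound incubation at 37 C, 2 h LiveBLAzer B/G FRET substrate at room temperature, fluorescence intensity measured.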

[18] = qHTS assay for small molecule disruptors of the mitochondrial membrane potential (AID 720635)
Procedure, shortened: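 HepG2 cells (2,000/well) attached overnight at 37C, then took compound for 1 hr at 37C, 5% CO2. Mito-MPS dye was added for 30 min; fluorescence was read at 490/535 nm (monomers) and 540/590 nm (aggregates).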

[19] = target: Glucocorticoid receptor (Homo sapiens) (UniProt P04150); experiment: qHTS assay to identify small molecule antagonists of the glucocorticoid receptor (GR) signaling pathway (AID 720692; active means well fitted inhibition curve with a large enough effect in the signal ratio in the repeat runs, not every such curve was filed as active; the % refers to the signal ratio; further: potency means the concentration at half of the fitted maximal effect)
Procedure, shortened: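 Inhibition of glucocorticoid signalling is measured in HeLa cells with a GRE-controlled beta-lactamase reporter; cells are co-treated with compound and 5 nM dexamethasone (final) for 18 h before FRET substrate readout.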

[20] = qHTS assay for small molecule agonists of the p53 signaling pathway (AID 651631; calls by dose curve; further: potency means the concentration at half of the fitted maximal effect; nearly all actives have a fitted effect of over 15% in size)
Procedure, shortened: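 HCT-116 cells carrying a beta-lactamase reporter under p53 response elements were dosed with compound for 16 h at 37 °C. LiveBLAzer B/G FRET substrate was then added for 2 h at room temperature, and fluorescence intensity was read to detect pathway agonism.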

SMILES: Cc1ccccc1N=C(N)Nc1ccccc1C
- Potency [1]: inactive
- Potency [2]: inactive
- Potency [3]: inactive
- Potency [4]: inactive
- outcome [5]: inactive
- outcome [6]: inactive
- Potency [7]: inactive
- outcome [8]: inactive
- outcome [9]: inactive
- Potency [10]: inactive
- outcome [11]: inactive
- outcome [12]: inactive
- outcome [13]: inactive
- Potency [14]: inactive
- outcome [15]: inactive
- Potency [16]: inactive
- Potency [17]: inactive

SMILES: Cc1cc(C)c(N)cc1C
- Potency [1]: inactive
- Potency [2]: inactive
- Potency [3]: inactive
- Potency [4]: inactive
- Potency [18]: inactive
- outcome [5]: inactive
- outcome [6]: inactive
- Potency [7]: inactive
- outcome [8]: inactive
- outcome [9]: inactive
- Potency [10]: inactive
- outcome [11]: inactive
- outcome [12]: inactive
- outcome [13]: inactive
- Potency [14]: inactive
- outcome [15]: inactive
- Potency [16]: inactive
- Potency [17]: inactive
- Potency [19]: inactive

SMILES: C=C/C(C)=C/C/C=C(\C)CCC=C(C)C
- Potency [1]: inactive
- Potency [2]: inactive
- Potency [3]: inactive
- Potency [4]: inactive
- outcome [5]: inactive
- outcome [6]: inactive
- Potency [7]: inactive
- outcome [8]: inactive
- outcome [9]: inactive
- Potency [10]: inactive
- outcome [11]: inactive
- outcome [12]: inactive
- outcome [13]: inactive
- Potency [14]: inactive
- outcome [15]: inactive
- Potency [16]: inactive
- Potency [17]: inactive
- Potency [19]: 38.9 µM (active)

SMILES: CCC(C)COC(C)=O (stereo not given)
- Potency [1]: inactive
- Potency [2]: inactive
- Potency [3]: inactive
- Potency [4]: inactive
- Potency [18]: inactive
- outcome [5]: inactive
- outcome [6]: inactive
- Potency [7]: inactive
- outcome [8]: inactive
- outcome [9]: inactive
- Potency [10]: inactive
- outcome [11]: inactive
- outcome [12]: inactive
- outcome [13]: inactive
- outcome [15]: inactive
- Potency [16]: inactive
- Potency [17]: inactive

SMILES: C=CC(=O)OCC1CC2CC1C1CCC(COC(=O)C=C)C21 (stereo not given)
- Potency [20]: 54.5 µM (active)
- Potency [4]: inactive
- outcome [5]: inactive
- outcome [6]: inactive
- Potency [7]: inactive
- outcome [8]: inactive
- outcome [9]: inactive
- Potency [10]: inactive
- outcome [11]: inactive
- outcome [12]: inactive
- outcome [13]: inactive
- Potency [14]: inactive
- outcome [15]: inactive
- Potency [16]: inactive
